According to PubChem BioAssay AID743316 (Broad Institute, 2014):
Results with a measured potency or affinity are listed apart. The source made the active and inactive calls. The rule behind the calls is not given here.

conditions: HEK293 cytotoxicity, plate reader; series mostly up to 26 µM

| SMILES | outcome |
| --- | --- |
| CC(C)Oc1ccc(OCCn2cnc3ccccc32)cc1 | inactive |
| CCCc1nc2ccccc2n1CCOc1ccccc1 | inactive |
| FC(F)(F)c1cccc(OCCn2cnc3ccccc32)c1 | inactive |
| CSc1nc2ccccc2n1CCOc1ccc(C)cc1 | inactive |
| COc1ccccc1OCCn1c(=S)[nH]c2ccccc21 | inactive |
| OCc1nc2ccccc2n1CCOc1ccccc1 | inactive |
| Clc1ccc(OCCn2cnc3ccccc32)c(Cl)c1 | inactive |
| CCc1nc2ccccc2n1CCOc1ccccc1 | inactive |
| CCSc1nc2ccccc2n1CCOc1ccccc1 | inactive |
| O=S(=O)(c1ccc(OCCn2cnc3ccccc32)cc1)N1CCOCC1 | inactive |
| CCCCc1nc2ccccc2n1CCOc1ccccc1 | inactive |
| Fc1ccc2c(c1)[nH]c(=S)n2CCOc1ccccc1 | inactive |
| Cc1ccc2c(c1)[nH]c(=S)n2CCOc1ccccc1 | inactive |
| Cc1cc2ncn(CCOc3ccccc3)c2cc1C | inactive |
| CS(=O)(=O)c1ccc(OCCn2cnc3ccccc32)cc1 | inactive |
| Clc1ccc(OCCn2cnc3ccccc32)cc1 | inactive |

| SMILES | outcome |
| --- | --- |
| Cc1ccc(OCCn2cnc3cc(C)c(C)cc32)cc1 | inactive |
| CSc1nc2ccccc2n1CCOc1cc(C)ccc1C(C)C | inactive |
| Clc1ccccc1OCCn1cnc2ccccc21 | inactive |
| CC(C)Oc1ccc(OCCn2c(=S)[nH]c3ccccc32)cc1 | inactive |
| Cc1ccc(C(C)C)c(OCCn2c(=S)[nH]c3ccccc32)c1 | inactive |
| Cc1ccc(OCCn2cnc3ccccc32)c(C)c1 | inactive |
| Cc1ccccc1OCCn1cnc2ccccc21 | inactive |
| Fc1ccc(OCCn2c(=S)[nH]c3ccccc32)cc1 | inactive |
| COc1ccc(OCCn2cnc3ccccc32)cc1 | inactive |
| Cc1cccc(OCCn2c(=S)[nH]c3c(F)cccc32)c1 | inactive |
| S=c1[nH]c2cccc(Cl)c2n1CCOc1ccccc1 | inactive |
| Cc1cccc(OCCn2c(=S)[nH]c3ccccc32)c1 | inactive |
| Fc1cccc2c1[nH]c(=S)n2CCOc1ccccc1 | inactive |
| Cc1cccc(OCCn2cnc3ccccc32)c1 | inactive |
| COc1cccc(OCCn2cnc3ccccc32)c1 | inactive |
